Each structure is given as a SMILES string. Several values for one entry are separate records, joined by “and”; a condition that tells them apart may be missing. Equal entries are not always repeated. Results filed as inconclusive are left out. Values without a mark were called inactive. Activity calls are given as the source filed them. Calls come from the whole dose curve; as a rule, active = well fitted curve in either direction with a large enough effect (not every such curve was filed as active); inconclusive = small, poorly fitted or top-dose-only effect, or another doubt; inactive = flat fitted curve, though single readings scatter.

The text below walks through data of PubChem BioAssay (NCATS).
% is set by controls: 0 for no effect and ±100 for the full control effect.

One assay can be described thus: NFAT Signaling Pathway (AID 444).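 Note: carbachol stimulus at about its EC50 of 1 µM final.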 The settings on record: Jurkat NFAT-bla M1, carbachol, beta-lactamase ratio, 5 h; at 38 µM (top of the series). The method, boiled down:
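Jurkat cells with NFAT-driven β-lactamase reporter and co-expressed M1 receptor, stimulated with carbachol (final 1 uM, ~EC50), compound titration, 5 h at 37 °C. CCF4 loaded 1 h at RT; 460/530 nm ratio gave %activity and AC50.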
As for `NCCc1c[nH]c2ccc(O)cc12`, the activity change, negative = inhibition is 4.18%.

In the case of `c1ccc(CCCN2CCN(CCOC(c3ccccc3)c3ccccc3)CC2)cc1`, the activity change, negative = inhibition is -82.7% (active).

Take `CC(=O)NCCc1c[nH]c2ccccc12`: the activity change, negative = inhibition was 5.76%.

As to `CN[C@@H]1C[C@@H](c2ccc(Cl)c(Cl)c2)c2ccccc21`, the activity change, negative = inhibition was -14.3%.

For `CC1=NN=C(c2ccc(N)cc2)c2cc3c(cc2C1)OCO3`, the activity change, negative = inhibition is 7.54%.

Take `CCCN1CCC[C@H](c2cccc(O)c2)C1`: the activity change, negative = inhibition was -6.4% and -13.2%.

Take `Cn1cnc(CCN)c1`: the activity change, negative = inhibition was 6.43%.

With `NCCc1c[nH]c2ccccc12`, the activity change, negative = inhibition is -3.55%.

Consider `Cc1nccc2c1[nH]c1ccccc12`, for which the activity change, negative = inhibition is -12.6%.

Regarding `O=C(O)Cc1cnc[nH]1`, the activity change, negative = inhibition was -2.43%.

`C[C@]12N[C@H](Cc3ccccc31)c1ccccc12`: the activity change, negative = inhibition was -11.3% and -3.27%.

On to `NCc1cc(=O)[nH]o1`, for which the activity change, negative = inhibition is 7.89%.

As for `CNCCc1c[nH]c2ccc(O)cc12`, the activity change, negative = inhibition was 12.8%.

`O=C(O)CC[N+](=O)[O-]`: the activity change, negative = inhibition is 10%.

On to `CNCCc1ccc(O)c(O)c1`, for which the activity change, negative = inhibition is 4.43%.

On to `CCCCc1ccc(C(=O)O)nc1`, for which the activity change, negative = inhibition is 6.08%.

As to `CCCN1CCO[C@@H]2c3cc(O)ccc3OC[C@H]21`, the activity change, negative = inhibition is 8.87% and 8.95%.

As to `CC[C@@]1(O)C(=O)OCc2c1cc1n(c2=O)Cc2cc3ccccc3nc2-1`, the activity change, negative = inhibition is -97% (active).

Regarding `C#CCOC(=O)C1=CCCN(C)C1`, the activity change, negative = inhibition is 44.2% [activator] (active).

The next assay in a line: Stat Signaling Pathway (AID 446).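 Note: ME-180 cervical cancer cells given 40 pM IL-6 alongside compound; SIE-controlled beta-lactamase reporter measured as 460/530 nm FRET emission ratio.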 The settings on record: ME-180 SIE beta-lactamase reporter, IL-6 stimulated, 5 h; at 17.2 µM (top of the series). In a few lines: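 FRET read-out (405 nm excitation, 460/530 nm emission) of a beta-lactamase reporter under a STAT-inducible element in ME-180 cervical carcinoma cells. Cells with compound receive 40 pM IL-6 for 5 h. Values are normalised to AC90 stimulation and AC90 JAK-inhibitor controls.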
Take `NCCc1c[nH]c2ccc(O)cc12`: the activity, negative = inhibition is -0.625%.

As to `Cc1nccc2c1[nH]c1ccccc12`, the activity, negative = inhibition was 1.58%.

Turning to `O=c1cccc2n1CC1CNC[C@H]2C1`, the activity, negative = inhibition was 6.88%.

As for `CC(=O)OCC1=C(C(=O)O)N2C(=O)[C@@H](N)[C@@H]2SC1`, the activity, negative = inhibition was -1.03%.

For the molecule `CC[C@@H]1C(=O)OC[C@@H]1Cc1cncn1C`, the activity, negative = inhibition is 1.99% and 5.87%.

Consider `CCCCc1ccc(C(=O)O)nc1`, for which the activity, negative = inhibition is 6.81%.

Turning to `CC[C@@]1(O)C(=O)OCc2c1cc1n(c2=O)Cc2cc3ccccc3nc2-1`, the activity, negative = inhibition is -95.6% (active).

Regarding `CN(C)[C@@H]1C(=O)C(C(N)=O)=C(O)[C@@]2(O)C(=O)C3=C(O)c4c(O)cccc4[C@@](C)(O)[C@H]3[C@H](O)[C@@H]12`, the activity, negative = inhibition was 3.84%.

Still in this assay, the particulars now being: ME-180 (cervical carcinoma) SIE beta-lactamase reporter, IL-6 stimulated, 5 h; at 38 µM (top of the series).
For the molecule `NCCc1c[nH]c2ccc(O)cc12`, the activity, negative = inhibition is -13.2%.

As to `c1ccc(CCCN2CCN(CCOC(c3ccccc3)c3ccccc3)CC2)cc1`, the activity, negative = inhibition was -17.9%.

As for `CCCN1CCC[C@H](c2cccc(O)c2)C1`, the activity, negative = inhibition is 0.0297% and 5.34%.

With `Cn1cnc(CCN)c1`, the activity, negative = inhibition was 0.0099%.

On to `c1ccc2sc(C3(N4CCCCC4)CCCCC3)cc2c1`, for which the activity, negative = inhibition is -24.8%.

Regarding `NCCc1c[nH]c2ccccc12`, the activity, negative = inhibition is -11.1%.

For `Cc1nccc2c1[nH]c1ccccc12`, the activity, negative = inhibition is 11%.

As to `O=C(O)Cc1cnc[nH]1`, the activity, negative = inhibition is -3.06%.

`C[C@]12N[C@H](Cc3ccccc31)c1ccccc12`: the activity, negative = inhibition is 16.1% and 6.66%.

Turning to `NCc1cc(=O)[nH]o1`, the activity, negative = inhibition is -1.4%.

For the molecule `CNCCc1c[nH]c2ccc(O)cc12`, the activity, negative = inhibition was -2.52%.

Consider `O=C(O)CC[N+](=O)[O-]`, for which the activity, negative = inhibition was 1.14%.

Turning to `CNCCc1ccc(O)c(O)c1`, the activity, negative = inhibition was -23.7%.

Turning to `CCCCc1ccc(C(=O)O)nc1`, the activity, negative = inhibition is 9.55%.

In the case of `CCCN1CCO[C@@H]2c3cc(O)ccc3OC[C@H]21`, the activity, negative = inhibition was 12% and -17.6%.

`CC[C@@]1(O)C(=O)OCc2c1cc1n(c2=O)Cc2cc3ccccc3nc2-1`: the activity, negative = inhibition was 42.7% (active).

As for `Clc1cnc(Oc2ccc(Oc3ncc(Cl)cc3Cl)cc2)c(Cl)c1`, the activity, negative = inhibition was 1.75%.

As to `O=C1CCCN1CC#CCN1CCCC1`, the activity, negative = inhibition is -7.65%.

For `CCCN(CCC)[C@@H]1CCc2ccc(O)cc2C1`, the activity, negative = inhibition is -20.3% and 11.5%.

`C#CCOC(=O)C1=CCCN(C)C1`: the activity, negative = inhibition was 14.7%.
